KCNH2 3.1 block: blocks the human KCNH2 3.1 channel isoform | activity change, % (tested at about 1.8 µM) | U2OS KCNH2 3.1, thallium flux FluxOr; active compounds read low | actives 0.95% (n = 340,000) | AID 720553;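 active means maximum activity change below -70%; inconclusive means maximum activity change from -70% to -50%; inactive means maximum activity change above -50%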;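 further: thallium influx rate constant from kinetic fluorescence after stimulation buffer; on the % scale 0 is the no-effect control and ±100 the full control effect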
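FluxOr-based Tl+ influx in U2OS cells transduced with KCNH2 3.1 virus; rate constants normalized to DMSO controls.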
hERG WT inh: KCNH2 (human, wildtype) channel inhibition. AID 720551. Q12809. U2OS, BacMam KCNH2, thallium flux FluxOr; active compounds read low. actives 0.37% (n = 340,000). activity change, % at 1.84 µM;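 active means maximum activity change below -70%; inconclusive means maximum activity change between -70% and -50%; inactive means maximum activity change above -50%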; further: on the % scale 0 is the no-effect control and ±100 the full control effect
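U2OS cells were transduced with wild-type KCNH2 virus (2.03 x 10^8 / mL) for 4 h at room temperature, then cultured overnight at 37 C. Thallium flux was read with FluxOr dye. Rate constants were normalized to DMSO controls.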
GLP-1R inv ag: inverse agonists of human GLP-1 receptor | HEK293 GLP-1R CRE-luciferase, luminescence, 24 h; GLP-1R form is constitutively active | Potency, µM (top dose mostly 38.3 µM), for inactives: at the highest dose activity change, negative = inhibition, most hits filed as inhibitors | actives 1.6% (n = 410,000) | AID 624417; further: potency means the concentration at half of the fitted maximal effect; on the % scale 0 is the no-effect control and ±100 the full control effect; nearly all actives have a fitted effect of over 55% in size
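Luminescence readout: a drop in cAMP-driven luciferase signal flags inverse agonism at a constitutively active GLP-1R stably expressed in HEK293. Compound exposure lasted 24 hr at 37 deg C, 5% CO2.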
GLP1R ag: GLP-1 receptor (human) agonism; P43220; HEK293 GLP-1R CRE-luciferase, luminescence, 4-6 h; cells express a hypersensitive GLP-1R form; Potency, µM (titrated, usually from 45.6 µM), without a hit: top-dose activation, usual class: activators; actives 0.007% (n = 380,000); AID 624172; further: potency means the concentration at half of the fitted maximal effect; % of control where 0% means no effect
GLP1R cytotox: cytotoxicity in counter-screen for GLP-1R inverse agonists; HEK293 cAMP-luciferase reporter cells, luminescence, 24 h; Potency, µM (series often up to 38.3 µM), inactives show at the highest dose activity change, negative = inhibition, hits mostly inhibitors; actives 0.13% (n = 410,000); AID 624418;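 further: loss of luciferase light is scored as toxicity; potency means the concentration at half of the fitted maximal effect; on the % scale 0 is the no-effect control and ±100 the full control effect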
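Quantitative HTS format, 1536 wells, 200 cells/uL seeded. Compounds: 23 nL, 24 h, 37 °C. Detection: luciferase reagent, luminescence at 12 min RT; decreased signal taken as cytotoxic.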
GLS inh: inhibitors of human glutaminase (GLS). O94925. GLS enzymatic activity, qHTS titration. Potency, µM (titrated, usually from 45.5 µM), for inactives: at the top dose activity change, negative = inhibition, most hits filed as inhibitors. actives 0.21% (n = 410,000). AID 624170; further: potency means the concentration at half of the fitted maximal effect; on the % scale 0 is the no-effect control and ±100 the full control effect
Target sequence (O94925 whole entry, looked up): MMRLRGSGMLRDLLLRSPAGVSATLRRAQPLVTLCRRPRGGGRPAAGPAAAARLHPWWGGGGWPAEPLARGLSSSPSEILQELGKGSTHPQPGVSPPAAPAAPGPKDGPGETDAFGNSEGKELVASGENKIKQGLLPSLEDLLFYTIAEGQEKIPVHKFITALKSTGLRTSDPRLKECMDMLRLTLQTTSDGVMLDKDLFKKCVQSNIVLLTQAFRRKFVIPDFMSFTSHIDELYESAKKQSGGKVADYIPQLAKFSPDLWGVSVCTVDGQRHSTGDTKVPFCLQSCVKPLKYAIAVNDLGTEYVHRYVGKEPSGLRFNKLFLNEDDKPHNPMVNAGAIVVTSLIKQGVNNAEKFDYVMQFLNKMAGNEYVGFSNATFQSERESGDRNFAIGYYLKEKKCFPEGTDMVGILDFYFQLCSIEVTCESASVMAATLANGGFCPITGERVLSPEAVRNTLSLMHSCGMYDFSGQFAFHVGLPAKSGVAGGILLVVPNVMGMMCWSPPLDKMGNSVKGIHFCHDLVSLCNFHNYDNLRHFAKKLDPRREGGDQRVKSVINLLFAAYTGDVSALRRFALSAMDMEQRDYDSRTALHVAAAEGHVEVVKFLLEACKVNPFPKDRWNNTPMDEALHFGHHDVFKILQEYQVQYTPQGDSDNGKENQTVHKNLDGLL
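Glutamate formation by hKGA was monitored fluorometrically using coupled glutamate oxidase, HRP and Amplex Red. Substrate was added as 1 mM L-glutamine solution; incubation was 30 min at RT after an initial read.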
* = called active by the depositor; i = inactive; u = inconclusive; x = not tested or not shown. Sampled rows, rich in hits. Any-hit rate of the full collection: about 2.8%. Unless noted, the call rests on the fitted dose curve; in most records, active means well fitted curve in the direction sought with a large enough effect; inconclusive means small, poorly fitted or top-dose-only effect, or another doubt; inactive means no such curve, though single readings can be large; an effect the other way counts as inactive or inconclusive.

SMILES	KCNH2 3.1 block	hERG WT inh	GLP-1R inv ag	GLP1R ag	GLP1R cytotox	GLS inh
CCc1c(C(=O)Nc2ccccc2)c(C)[nH]c(=S)c1C#N	-6	-15	0%	-1%	9%	11µM*
CN(Cc1ccco1)C(=O)CSc1nn2c(=O)c(C(C)(C)C)nnc2s1	2	-5	-1%	-5%	-22%	-11%
CCNC(=O)c1ccccc1SCc1ccccc1	8	i	-25%	3%	3%	1%
Cc1ccc(C(C)C)c(OCCCCN2CCNCC2)c1	-19	1	2.2µM*	-6%	-4%	-7%
CCOc1cc(/C=N/NC(=O)N/N=C/c2ccc(O)c(OCC)c2)ccc1O	8	-3	u	14%	u	8.9µM*
O=C(NCCCN1CCCC1)c1cc(Sc2ccc(F)cc2)nc2ccccc12	-78*	42	u	8%	-14%	-8%
CCc1ccc2oc(-c3ccc(OC)cc3)cc(=Nc3c(C)n(C)n(-c4ccccc4)c3=O)c2c1	-3	-1	10µM*	-4%	-11%	20%
O=C(c1ccc(-c2ccc(Cl)cc2)o1)N1CCN(c2ccc([N+](=O)[O-])cc2Cl)CC1	-83*	-5	0%	0%	10%	12%
C=CCn1c(=NC(=O)c2ccc(S(=O)(=O)N3CCc4ccccc4C3)cc2)sc2cc(S(N)(=O)=O)ccc21	3	1	u	1%	u	6%
O=C1NCC(c2ccccc2)C1C(=O)N/N=C\c1ccc(-c2ccc(Cl)c(Cl)c2)o1 (centres undefined)	-16	-2	10µM*	-5%	u	7%
CCOc1cccc(CC(=O)N2CCc3c([nH]c4ccccc34)C2c2ccc(Cl)cc2)c1OCC (centres undefined)	x	x	10µM*	x	-14%	-5%
COc1ccc(C2CN=NC23CCCc2ccccc2C3=O)cc1 (centres undefined)	-1	-9	0%	-4%	-7%	2%
CC1=C(C(=O)N(C(C)C)C(C)C)CC(CC(=O)NC(c2ccccc2)c2ccccc2)C(=O)N1Cc1ccc(C(C)(C)C)cc1 (centres undefined)	x	x	u	-5%	-4%	-7%
COc1ccc(/C=C(\C#N)c2nc3ccccc3n2C)c(OC)c1	x	x	u	x	-26%	1%
O=C(Nc1ccc(S(=O)(=O)Nc2nccs2)cc1)c1ccccc1OC(F)F	-10	-26	1%	-1%	18%	1%
CCc1ccc([C@@H]2C[C@H]3CN(Cc4ccccc4OC)C(=O)[C@]34CCCN24)cc1	-36	44	13µM*	8%	-7%	7%
COc1ccccc1C1CN=NC12CCCc1ccccc1C2=O (centres undefined)	-4	1	7.1µM*	-6%	-5%	-1%
COc1ccc(C(C)(O)c2nc(-c3ccc4c(c3)OCO4)cs2)cc1 (centres undefined)	x	x	-20%	1%	0%	-5%
O=C(Nc1ccc2c(c1)nc1n2CCN(Cc2ccccc2)C1)NC1CCCCC1	-85*	-15	0%	2%	-9%	0%
O=C(OCc1cc(=O)n2nc(-c3cccs3)sc2n1)c1cccc(F)c1	x	x	12%	x	-3%	-5%
CCOc1ccccc1CNC(=O)c1cc2c(=O)n(Cc3cccnc3)ccc2nc1C	x	x	8%	x	-2%	0%
Cn1c(=O)c(C(=O)CCl)c(N)n(Cc2ccccc2)c1=O	-7	-15	-3%	8%	u	4%
O=C(O)c1cc(Cl)c2c(c1)OCO2	1	1	3%	-7%	-14%	20µM*
COc1cccc(CNC(=O)c2ccc(-c3nc(CS(=O)c4ccccc4)c(C)o3)cc2)c1 (centres undefined)	x	x	-17%	x	-14%	-2%
CCOc1ccc(C(=O)N2CCN(c3ccccc3)CC2)cc1OCC	-4	10	1%	-1%	2%	2%
SMILES	KCNH2 3.1 block	hERG WT inh	GLP-1R inv ag	GLP1R ag	GLP1R cytotox	GLS inh
Cc1nc(SC(C)C(=O)Nc2ccccc2Cl)cc(-c2ccccc2)n1 (centres undefined)	x	x	-5%	x	-2%	6%
N#CC(C#N)=C1C=CC=CN1/C(=C\c1ccco1)C(=O)c1ccc(-c2ccccc2)cc1	-85*	-8	u	-26%	21%	-7%
C=CCn1c(SCc2ccc(C(=O)Nc3nccs3)cc2)nnc1-c1ccc(C)c(Cl)c1	-19	-8	4.5µM*	-6%	u	1%
CSc1ccc(CN(C)C(=O)C(c2ccccc2)c2ccccc2)cc1	-16	6	10µM*	21%	-28%	-2%
Cc1cc(Cl)cc(Cl)c1OCCOc1cccc2cccnc12	5	0	8.9µM*	1%	-24%	4%
O=C(Nc1nc2c(s1)CCCC2)c1cccs1	-4	-12	10µM*	-8%	-16%	17%
CC1CCN(C(=S)c2cn(Cc3ccccc3F)c3ccccc23)CC1	-18	0	10µM*	-1%	-23%	0%
O=C(Cn1cnc([N+](=O)[O-])c1)Nc1ccccc1C(F)(F)F	20	-74*	-18%	11%	-11%	2%
O=C(CCC1CCN(Cc2ccccc2)CC1)c1ccc2c(c1)NCCCC2	x	x	x	1%	x	19%
CCC(Sc1nc2ccc(C)cc2[nH]1)C(=O)O (centres undefined)	-14	8	0%	0%	-2%	-14%
Cc1cc(Nc2cc(Cl)ccc2C)n2nc(-c3ccccc3)nc2n1	x	x	3%	x	24%	4%
S=C1NCCc2ccc(Cl)cc2C1c1ccccc1 (centres undefined)	-15	0	11µM*	-6%	u	9%
COc1ccc(S(=O)(=O)Nc2ccc(Cc3ccncc3)cc2)cc1C	-24	-23	-28%	13%	-13%	1%
COc1ccc(CCNC(=O)c2ccc3c(c2)c(C)c(C)n3Cc2ccccc2)c(OC)c1OC	x	x	u	x	-3%	1%
CCOc1ccc(C(=O)NCCc2sc(-c3cccc(F)c3)nc2C)cc1OCC	x	x	5%	x	-2%	17%
O=C(N/N=C/c1ccco1)C1CC1(c1ccccc1)c1ccccc1 (centres undefined)	-2	-22	10µM*	-19%	-3%	20%
Cc1ccc(Nc2cc(C)nc3ncnn23)c(Cl)c1	2	3	11%	-3%	-2%	0%
Cc1cccc(NC(=O)CSc2nc(=O)n(CCN3CCOCC3)c3c2CCCC3)c1C	13	4	22%	6%	6%	-4%
